Data: PubChem BioAssay (NCI)
Compounds without any hit were thinned out: in the full panel of roughly 79,000, 15% have a hit. A number with no mark means an inactive call. The source made the active and inactive calls. Rule as the data show it: active = growth inhibition above about 70%; inactive = the rest.

Experiment: NCI Yeast Anticancer Drug Screen. Data for the mlh1 rad18 strain (AID 175)
Conditions: S. cerevisiae mlh1 rad18 strain growth inhibition; at 50.0 µM; active compounds read high
Method: Growth inhibition of yeast strains with defined genetic alterations is measured as a screen for potential anti-cancer activity. Selected strains with alterations in DNA damage repair or cell cycle control were exposed to compounds and growth inhibition was measured relative to vehicle treated controls. The strain used in this assay is mlh1 rad18
O=C(OCC1CCCO1)c1ccc([N+](=O)[O-])cc1 (stereo not given) gave a growth inhibition of 12.3%.
Work on Clc1ccc(/C=C/c2ccccn2)cc1 yielded a growth inhibition of 28.4%.
Molecule CCCCN(C=S)CCCC has a growth inhibition of 10.7%.
O=C(O)Cc1ccc(Cl)cc1 gave a growth inhibition of 0%.
Molecule Cc1cc(C)cc(OCC(=O)O)c1 has a growth inhibition of 3.4%.
Molecule O=Cc1c(O)c2ccccc2[nH]c1=O has a growth inhibition of 3.85%.
Molecule CN1CCCN(C(c2ccccc2)c2ccc(Br)cc2)CC1 (stereo not given) has a growth inhibition of 46%.
With CCN(Cc1ccc(Cl)c(Cl)c1)c1ccc2nc(N)nc(N)c2c1C the growth inhibition was 29.9%.
O=c1n(CC2CO2)c(=O)n(CC2CO2)n1CC1CO1 (stereo not given) showed a growth inhibition of -8.8%.
In the case of Nc1ccn(C2OC(CO)C(O)C2F)c(=O)n1 (stereo not given), the growth inhibition is reported as -6.95%.
With BrCc1cccc(C[P+](c2ccccc2)(c2ccccc2)c2ccccc2)c1 the growth inhibition was 41%.
For CCN(CC)CCOC(=O)Nc1c(C(C)C)cccc1C(C)C, the growth inhibition was 2.15%.
Work on CCCCCCCCCCCCCC/C=C\C(CC(=O)O)C(=O)O (stereo not given) yielded a growth inhibition of -19.2%.
Work on Cc1ccc[n+](CCC(N)=O)c1 yielded a growth inhibition of -6.75%.
Work on Cc1cc(CO)c(O)c(CO)c1 yielded a growth inhibition of 0.85%.
With O=[n+]1ccn([O-])c2ccccc21 the growth inhibition was 20.6%.
With NCCCN1CCCC1=O the growth inhibition was -15.1%.
With CC(c1ccccc1)N1C(=O)CSC1=S (stereo not given) the growth inhibition was 52.1%.
CC(C)(C)NCCC(O)c1cc(C(F)(F)F)nc2c(C(F)(F)F)cccc12 (stereo not given) showed a growth inhibition of 0.15%.
Molecule O=C(NC(=S)N1CC=CCC1)c1ccccc1 has a growth inhibition of 21.3%.
C=COC(=O)C(C)(C)C gave a growth inhibition of 31.5%.
For OCCOc1ccc(-c2cc(-c3ccccn3)nc(-c3ccccn3)c2)cc1, the growth inhibition was 77.4% (active).
With COc1cc(CC#N)c([N+](=O)[O-])cc1OC the growth inhibition was 0.4%.
In the case of COC(CCCl)c1ccc(Cl)cc1 (stereo not given), the growth inhibition is reported as 26.8%.
Work on N#Cc1ccc(OC(=O)Nc2c(Cl)cc(Cl)cc2Cl)cc1 yielded a growth inhibition of 9.95%.
Molecule CCC(=O)Oc1c(C)cc(O)c2ccccc12 has a growth inhibition of 27.7%.
CCOc1ccc2c(c1)c(C)cc(C)[n+]2CC gave a growth inhibition of -3.4%.
Cc1ccc(C)c2c1CCC2=O gave a growth inhibition of 13.3%.
O=C1NCC2CCCC1C2 (stereo not given) showed a growth inhibition of 1.7%.
Molecule CC1=CC(=Nc2ccc(N(C)C)cc2)C=C(C)C1=O has a growth inhibition of -12.4%.
O=CNCCc1ccccc1 gave a growth inhibition of 2.35%.
For CCCC(=O)CC(=O)c1ccccc1, the growth inhibition was 4.4%.
For C=CC1=NC(C)(C)CC(C)O1 (stereo not given), the growth inhibition was 9.75%.
Molecule CCCCCCCCCCCCCCCCCC(=O)NCCNC(=O)CCCCCCCCCCCCCCCCC has a growth inhibition of -4.25%.
For CCOC(=O)/C(O)=C(\C=N\C(=S)Nc1ccc(Cl)c(Cl)c1)C(=O)OCC, the growth inhibition was 50.6%.
With CC1CCC(C(C)(C)[N+](C)(C)C)CC1 (stereo not given) the growth inhibition was 36.4%.
Work on CC(C)N(CCCC#N)C(C)C yielded a growth inhibition of 8.05%.
With CCN(CC)CCN1CNC(=S)NC1 the growth inhibition was -7.15%.
For C[n+]1cc2cc3c(cc2c2ccccc21)OCO3, the growth inhibition was 39.5%.
Work on C1Cc2onc(-c3noc4c3CCC4)c2C1 yielded a growth inhibition of -14.6%.
